CHO-K1 Ca PAM: nonselective calcium activators in parental CHO-K1 cells, primary screen, counter-screen for M1 PAM project, cell-based, Fluo-8 calcium fluorescence, full deck, 1536-well. AID 602247, 2012. ATP EC20; 0% at ATP EC20, 100% at ATP max. 360,000 compounds, 0.02% hits. activation, % at 3 µM;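 active means activation above the run cutoff, the mean activation of all test compounds plus 3 SD, cut at about 40% in these data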;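 further: peak over basal fluorescence ratio in a 140 s read after ATP addition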
CHRM1 antagonist: human M1 muscarinic receptor antagonists, primary screen, CHO-K1 cells, Fluo-8 calcium fluorescence, 1536-well | Muscarinic acetylcholine receptor M1 (Homo sapiens), P11229 | CHO-K1 hM1, ACh EC80 antagonist | inhibition, % at 3 µM | 360,000 compounds, 1.3% hits;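 active means percent inhibition above its own plate's cutoff, namely the mean of that plate's compound wells plus 3 SD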;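 further: peak over basal fluorescence ratio during 140 s after agonist addition; 0% = ACh EC80 plus DMSO and 100% = DMSO alone without agonist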
Target sequence (P11229 whole entry, looked up): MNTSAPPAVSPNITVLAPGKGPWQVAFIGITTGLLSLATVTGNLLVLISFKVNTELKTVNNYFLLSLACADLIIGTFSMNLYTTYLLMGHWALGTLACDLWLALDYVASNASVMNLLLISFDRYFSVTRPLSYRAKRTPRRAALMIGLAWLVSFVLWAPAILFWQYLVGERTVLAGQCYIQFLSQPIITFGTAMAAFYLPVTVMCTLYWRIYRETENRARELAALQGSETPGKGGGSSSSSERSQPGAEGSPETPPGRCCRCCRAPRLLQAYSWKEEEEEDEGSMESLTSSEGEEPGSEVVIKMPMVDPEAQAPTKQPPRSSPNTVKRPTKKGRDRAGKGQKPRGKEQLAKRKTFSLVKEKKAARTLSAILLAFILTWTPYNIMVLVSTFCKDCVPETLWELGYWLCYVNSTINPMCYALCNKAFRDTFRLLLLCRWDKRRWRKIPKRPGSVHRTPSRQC
M1 ag parental: counter-screen for M1 agonists: effect in parental CHO-K1 cells; Fluo-8 calcium fluorescence; scaled to maximal ATP response, vehicle zero; activation, % at 3 µM; 360,000 compounds, 0.48% hits; in the data active means activation above about 15%;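 further: untransfected CHO-K1 host cells lacking M1 receptor as counterscreen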
CHO-K1 Ca antag: counter-screen for M1 antagonists: effect in parental CHO-K1 cells. inhibition, % at 3 µM. AID 602250. ATP-induced calcium, Fluo-8 fluorescence. 360,000 compounds, 0.6% hits;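 active means inhibition above a per-plate cutoff, the plate's mean sample inhibition plus 3 SD, cut at about 24% in these data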;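 further: 0% = DMSO plus EC80 ATP and 100% = DMSO alone without ATP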
CHRM1 agonist: human M1 muscarinic receptor agonists, primary screen, Fluo-8 calcium fluorescence, CHO-K1 cells, HTS; Muscarinic acetylcholine receptor M1 (Homo sapiens), P11229; activation, % at 3 µM; 360,000 compounds, 0.33% hits; CHO-K1 hM1, agonist mode; 0% DMSO, 100% acetylcholine EC100;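 active means activation above the run's mean compound activation plus 3 SD, cut at about 16% in these data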;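 further: peak over basal fluorescence ratio within a 140 s kinetic read after compound addition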
CHRM1 PAM: human M1 muscarinic receptor positive allosteric modulators, primary screen, CHO-K1 cells, Fluo-8 calcium fluorescence, 1536-well. AID 588819, 2011. activation, % at 3 µM. Muscarinic acetylcholine receptor M1 (Homo sapiens), P11229. CHO-K1 hM1, ACh EC20; 0% = ACh EC20, 100% = maximal ACh. 360,000 compounds, 0.088% hits; in the data active means activation above about 19%, passing the limit was not always enough
Numbers without * were called inactive. Only some compounds are listed: those with a hit (about 2.4% of all), similar ones and a draw of the others.

SMILES	CHO-K1 Ca PAM	CHRM1 antagonist	M1 ag parental	CHO-K1 Ca antag	CHRM1 agonist	CHRM1 PAM
COc1ccc(C(=O)NCCNc2ncc(C(F)(F)F)cc2Cl)cc1[N+](=O)[O-]	-0.6	5.5	3.6	-4.7	-6.0	-6.4
CC(C)(C)c1cc(C(=O)NNC(=O)Nc2cccc(Cl)c2)n(Cc2ccccc2)n1	-22.8	15.7	0.2	29.3*	-6.4	-8.3
O=C(COc1ccc2ccccc2c1)N1CCN(C(=O)c2ccco2)CC1	-10.7	5.1	1.4	22.4	0.5	4.6
CCN=c1sc(C(=O)OC)cc(=O)n1CC	20.7	-8.6	0.7	-14.1	-0.6	10.3
C=CCC(CC=C)(NC(=O)c1ccccc1C(=O)O)c1ccccc1	13.4	-7.7	0.0	-1.6	-6.1	6.1
N#C/C(=C/c1ccc(N2CCCCC2)o1)C(=O)Nc1ccc(Cl)cc1	-0.7	68.2*	78.8*	36.1*	101.8*	-31.7
Cc1cc(C)c(OCC(=O)OCC(=O)NCc2cccs2)c(C)c1	-12.4	-7.5	-0.5	5.1	-2.1	0.7
CCN1CCN(C(=O)CSc2cc(=O)n(C)c3ccccc23)CC1	0.5	12.4	0.2	-4.6	-10.0	-7.5
Cc1cc([N+](=O)[O-])ccc1NC(=O)c1ccco1	8.6	-14.3	-0.1	4.0	-4.7	9.7
Cc1ccc(CNC(=O)C2COc3ccccc3O2)cc1 (configuration not stated)	6.6	8.6	0.2	-12.2	-2.1	1.4
CCCC(=O)Nc1sc2c(c1C(=O)OC)C(C(=O)OC)CC2 (configuration not stated)	12.7	2.9	0.0	-14.6	-5.6	2.4
CC1(C)c2[nH]c3ccccc3c2C[C@H]2C(=O)N(CCCO)CC(=O)N21	7.5	0.1	1.2	-7.5	-4.3	5.8
Cc1ccccc1OCC(=O)NCCCNC(=O)c1ccncc1	6.3	-22.2	0.3	-0.7	3.0	28.4*
CCN(CC)CCN1C(=O)c2ccccc2NC1c1ccc(Br)cc1 (configuration not stated)	11.1	21.7	1.1	6.1	-13.9	-30.1
O=C(NC(=S)NNC(=O)c1ccco1)c1ccc(Br)cc1	6.1	-4.4	17.9*	-2.2	24.9*	2.0
COc1ccc2c(c1)c(CC(=O)NCc1cc([N+](=O)[O-])ccc1O)c(C)n2C(=O)c1ccc(Cl)cc1	9.8	-7.3	0.7	-0.2	-3.1	7.5
O=C(O)c1cccc(S(=O)(=O)Nc2ccc(-c3ccccc3)cc2)c1	9.9	-11.2	0.7	-8.4	-5.4	2.0
Cc1nn(Cc2ccccc2)c(Cl)c1/C=C/C(=O)OC(C)C(=O)N1CCCC1 (configuration not stated)	-6.3	36.6*	1.2	-4.9	-6.1	-20.0
CCN(CC)CCOC(=O)C1(c2ccc(OC)c(OC)c2)CCCC1	18.0	77.4*	0.4	-16.5	-8.5	-21.4
CC(C)Oc1cccc(C(=O)C2CCCN(Cc3cnn(C(C)C)c3)C2)c1 (configuration not stated)	21.4	11.6	0.0	-6.3	-12.9	-16.9
O=C(COC(=O)CNC(=O)c1ccccc1)NCCc1ccccc1	12.1	-7.6	0.8	-6.9	-3.1	10.8
CC(=O)OC(C[N+]1(C)CCCCCC1)c1ccccc1 (configuration not stated)	18.2	56.9*	1.9	-11.3	-10.4	-27.6
O=C(Nc1ccc(Br)c2ccccc12)c1ccc2ccccc2c1O	-10.0	23.3	18.0*	14.3	0.6	-13.9
Oc1ccc(Br)cc1C=Nc1ccc2c3c(cccc13)CC2	2.7	12.6	22.0*	32.4*	10.9	-1.8
COc1cccc(N2C(=O)CC(N3CCN(CCN=CC4=C(O)CC(C)(C)CC4=O)CC3)C2=O)c1 (configuration not stated)	11.9	1.0	18.8*	10.4	-4.7	-0.6
SMILES	CHO-K1 Ca PAM	CHRM1 antagonist	M1 ag parental	CHO-K1 Ca antag	CHRM1 agonist	CHRM1 PAM
O=C(c1[nH]ncc1-c1ccccc1)C1CO1 (configuration not stated)	17.0	-11.2	19.4*	5.0	-0.9	9.2
COc1ccc(/C=N/NC(=O)c2nc(-c3ccccc3)cc(-c3ccccc3)n2)cc1	2.0	12.7	1.4	7.6	-1.8	-0.3
COc1ccccc1CN1CCC(CNS(=O)(=O)c2cc(-c3cc(C)no3)ccc2OC)CC1	1.3	93.4*	0.5	-18.5	-5.7	-24.2
CC(C)CN1CCC(=O)N(CCSc2ccccc2)CC1	-19.7	5.5	-0.2	9.8	34.4*	0.1
CCc1nc2ccccc2c(NC(=O)CN2CC(C)CC(C)C2)c1C (configuration not stated)	10.8	-3.6	1.1	5.0	-10.6	5.0
O=C(O)CN1C(=O)c2cccc(Oc3ccc(Cl)cc3)c2C1=O	-5.4	7.3	-0.6	29.5*	1.4	-2.4
S=C(NCCNC(=S)Nc1ccccc1Cl)Nc1ccccc1Cl	-3.8	10.2	15.9*	-9.5	4.2	-9.3
Cc1ccc(Nc2nnns2)cc1	8.7	0.0	-0.2	0.3	-2.1	4.6
CCCCOc1ccc(/C=N/NC(=S)Nc2cc(C)ccc2C)cc1	-5.4	2.0	1.7	28.0*	0.2	7.9
CN(C)c1ccc(NC(=O)N2CCOCC2)cc1	-0.8	10.0	-0.4	3.6	-1.2	30.3*
N#Cc1ccc(CSc2nnc(NC(=O)CN3C(=O)C4CC=CCC4C3=O)s2)cc1 (configuration not stated)	21.2	-9.8	1.1	-6.7	-1.9	3.3
Cc1ccccc1OCC(=O)N/N=C1\SCC(=O)N1Cc1ccccc1	17.7	-10.2	0.3	-9.2	-5.7	6.2
O=C(NCc1ccccc1)C1CCN(S(=O)(=O)c2ccc(N3CCCC3=O)cc2)CC1	15.7	-17.5	5.6	-5.2	-1.0	12.0
O=C(C[n+]1ccccc1)N1c2ccccc2Sc2ccccc21	-5.6	100.2*	-0.2	-6.5	-15.4	-38.3
N=C(N)SCc1ncccc1O	20.3	-13.9	0.3	-18.5	11.6	3.8
CC(=NNC(=O)c1ccccc1N)c1ccccc1O	-9.2	-6.5	0.6	21.3	-1.1	5.5
